Data from PubChem BioAssay (NCATS).
Inconclusive results are not listed. Active and inactive are the calls of the source. Unless noted, calls come from the whole dose curve; as a rule, active = well fitted curve in the direction sought with a large enough effect; inconclusive = small, poorly fitted or top-dose-only effect, or another doubt; inactive = no such curve, though single readings can be large; an effect the other way counts as inactive or inconclusive.

Tests used:
[1] = biological target: Cytochrome P450 3A4 (Homo sapiens) (UniProt P08684); assay: qHTS Assay for Inhibitors and Substrates of Cytochrome P450 3A4 (AID 884); note: nearly all actives have a fitted effect of over 50% in size; note: potency is the fitted concentration of half-maximal effect; for activity change, negative = inhibition: % is set by controls: 0 for no effect and ±100 for the full control effect
Cytochrome P450 3A4 (Homo sapiens), sequence (P08684 whole entry, looked up): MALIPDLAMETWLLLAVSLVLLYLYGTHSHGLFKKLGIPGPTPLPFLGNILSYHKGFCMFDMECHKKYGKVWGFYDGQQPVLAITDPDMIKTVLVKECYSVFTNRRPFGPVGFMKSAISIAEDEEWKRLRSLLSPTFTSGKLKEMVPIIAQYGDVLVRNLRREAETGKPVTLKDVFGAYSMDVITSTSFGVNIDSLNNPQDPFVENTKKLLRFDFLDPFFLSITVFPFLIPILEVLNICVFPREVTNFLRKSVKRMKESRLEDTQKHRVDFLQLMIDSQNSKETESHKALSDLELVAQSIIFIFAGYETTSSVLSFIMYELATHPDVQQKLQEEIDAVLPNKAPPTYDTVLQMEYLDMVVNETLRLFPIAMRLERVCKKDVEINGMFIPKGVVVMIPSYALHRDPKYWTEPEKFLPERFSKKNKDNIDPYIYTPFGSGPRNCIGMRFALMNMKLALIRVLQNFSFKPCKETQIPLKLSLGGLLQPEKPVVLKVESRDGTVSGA
In short: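 20 nM human CYP3A4 with 25 uM Luciferin-PPXE (at KM) in 200 mM KPO4, preincubated 10 min with compound; NADPH regeneration started a 60 min RT reaction. Luciferin detected by luminescence, normalized to 57 uM ketoconazole as full inhibition.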

[2] = qHTS Assay for Lipid Storage Modulators (AID 1519; calls by dose curve; note: potency is the fitted concentration of half-maximal effect; for activity change, negative = inhibition: % is set by controls: 0 for no effect and ±100 for the full control effect); details: Drosophila S3 cells, BODIPY lipid droplet/cell ratio, laser cytometry, cells loaded with oleic acid; for activity change, negative = inhibition: at 57.5 µM (top of the series)
In short: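 Cells seeded at 5,000 per well were treated with compounds over a concentration series and loaded with oleic acid (400 uM, as added). Lipid droplet fluorescence (488 nm excitation, 500-530 nm channel) was read by laser-scanning cytometry and normalized to 20 uM Triacsin C.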

[3] = biological target: DNA dC->dU-editing enzyme APOBEC-3G (Homo sapiens) (UniProt Q9HC16); assay: qHTS for inhibitors of Vif-A3G interactions: Validation (AID 588379); note: 0% is about no effect
DNA dC->dU-editing enzyme APOBEC-3G (Homo sapiens), sequence (Q9HC16 whole entry, looked up): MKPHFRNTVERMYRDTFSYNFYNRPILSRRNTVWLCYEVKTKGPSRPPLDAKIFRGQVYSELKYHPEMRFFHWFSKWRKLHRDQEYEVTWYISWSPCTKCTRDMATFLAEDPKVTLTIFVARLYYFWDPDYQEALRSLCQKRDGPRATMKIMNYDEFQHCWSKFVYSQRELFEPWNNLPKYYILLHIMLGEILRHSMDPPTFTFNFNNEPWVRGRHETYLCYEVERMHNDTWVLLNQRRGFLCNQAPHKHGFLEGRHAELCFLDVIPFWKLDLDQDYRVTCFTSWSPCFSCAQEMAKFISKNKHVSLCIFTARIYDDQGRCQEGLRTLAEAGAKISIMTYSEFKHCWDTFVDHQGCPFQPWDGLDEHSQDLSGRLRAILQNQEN
In short: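 HeLa cells stably expressing Vif and A3G-eYFP, 700 cells/well, incubated overnight at 37 deg C, then exposed to compound overnight at 37 deg C. Inhibition of Vif-mediated degradation read as increased yellow fluorescence (Ex 488/Em 500-530) by laser-scanning cytometry.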

[4] = Confirmation and Secondary Assay for Modulators of Hemoglobin Beta Chain Splicing at IVS2 705 locus (AID 930);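 note: HeLa cells stably expressing the EGFP-705 splicing reporter; GFP fluorescence per well restored by corrected splicing of the IVS2-705 intron in EGFP; % of control where 0% means no effect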
In short: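 Splice-correction reporter: EGFP cDNA split by beta-globin intron 2 bearing the 705 mutation, stably in HeLa. Compound incubation 2 days, 37C; fluorescent objects 5-250 µm summed per well.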

[5] = biological target: Ubiquitin carboxyl-terminal hydrolase 1 (Homo sapiens) (UniProt O94782); assay: Inhibitors of USP1/UAF1: Pilot qHTS (AID 504865);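 note: rhodamine fluorescence freed from ubiquitin-rhodamine substrate followed over time; top concentration of the series differs between compounds; % is set by controls: 0 for no effect and ±100 for the full control effect; nearly all actives have a fitted effect of over 35% in size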
Ubiquitin carboxyl-terminal hydrolase 1 (Homo sapiens), sequence (O94782 whole entry, looked up): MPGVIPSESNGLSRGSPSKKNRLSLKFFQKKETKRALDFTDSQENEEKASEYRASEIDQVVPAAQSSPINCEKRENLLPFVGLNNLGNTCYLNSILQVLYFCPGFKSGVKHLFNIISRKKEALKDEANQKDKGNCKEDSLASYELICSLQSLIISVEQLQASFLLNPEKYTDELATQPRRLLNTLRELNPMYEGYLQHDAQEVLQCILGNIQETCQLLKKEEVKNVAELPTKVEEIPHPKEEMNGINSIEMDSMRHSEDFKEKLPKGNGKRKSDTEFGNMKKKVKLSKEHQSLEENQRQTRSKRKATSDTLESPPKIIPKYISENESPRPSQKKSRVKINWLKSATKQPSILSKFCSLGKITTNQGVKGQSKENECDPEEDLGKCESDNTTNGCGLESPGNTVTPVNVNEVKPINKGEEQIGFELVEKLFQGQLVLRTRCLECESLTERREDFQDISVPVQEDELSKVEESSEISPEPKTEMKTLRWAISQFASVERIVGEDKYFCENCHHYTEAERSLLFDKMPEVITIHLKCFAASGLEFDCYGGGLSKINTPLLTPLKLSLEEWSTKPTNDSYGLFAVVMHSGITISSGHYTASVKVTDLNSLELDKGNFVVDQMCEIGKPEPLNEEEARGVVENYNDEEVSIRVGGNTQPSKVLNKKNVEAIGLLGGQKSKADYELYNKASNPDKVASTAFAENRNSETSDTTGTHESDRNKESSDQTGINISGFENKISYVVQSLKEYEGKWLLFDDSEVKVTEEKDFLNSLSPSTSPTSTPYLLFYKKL
In short: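 In 50mM HEPES pH 7.8 containing 0.5mM EDTA, 1mM TCEP, 0.1 mg/ml BSA and 0.01% Tween-20, 1nM USP1/UAF1 is exposed to compound for 15 min, then Ub-Rho (150nM final) is added and fluorescence is read over time.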

[6] = biological target: Cytochrome P450 3A4 (Homo sapiens) (UniProt P08684); assay: qHTS Assay for Activators of Cytochrome P450 3A4 (AID 885); note: nearly all actives have a fitted effect of over 65% in size
In short: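 Quantitative HTS format: compounds preincubated with 20nM human CYP3A4 and Luciferin-PPXE substrate at KM, reaction started by NADPH regeneration, stopped after 60 min, luciferase luminescence read 20 min later.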

[7] = Confirmation and Secondary Assay for Modulators of Hemoglobin Beta Chain Splicing at IVS2 654 locus (AID 910);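 note: per-well total GFP intensity by laser scanning cytometry after 2-day treatment; % of control where 0% means no effect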
In short: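 HeLa cells stably carrying EGFP interrupted by mutant beta-globin IVS2-654 intron (CMV-driven) were treated with compound for 2 days at 37C; corrected splicing was scored as total peak GFP intensity per well (488 nm excitation, 500-520 nm emission).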

[8] = biological target: Cytochrome P450 2D6 (Homo sapiens) (UniProt P10635); assay: Cytochrome P450 family 2 subfamily D member 6 (CYP2D6) small molecule antagonists: luciferase biochemical (cell-free) qHTS assay (AID 1645840; active = well fitted curve in the direction sought with a large enough effect in the repeat runs; an effect the other way counts as inactive or inconclusive; note: % is set by controls: 0 for no effect and ±100 for the full control effect; nearly all actives have a fitted effect of over 55% in size)
Cytochrome P450 2D6 (Homo sapiens), sequence (P10635 whole entry, looked up): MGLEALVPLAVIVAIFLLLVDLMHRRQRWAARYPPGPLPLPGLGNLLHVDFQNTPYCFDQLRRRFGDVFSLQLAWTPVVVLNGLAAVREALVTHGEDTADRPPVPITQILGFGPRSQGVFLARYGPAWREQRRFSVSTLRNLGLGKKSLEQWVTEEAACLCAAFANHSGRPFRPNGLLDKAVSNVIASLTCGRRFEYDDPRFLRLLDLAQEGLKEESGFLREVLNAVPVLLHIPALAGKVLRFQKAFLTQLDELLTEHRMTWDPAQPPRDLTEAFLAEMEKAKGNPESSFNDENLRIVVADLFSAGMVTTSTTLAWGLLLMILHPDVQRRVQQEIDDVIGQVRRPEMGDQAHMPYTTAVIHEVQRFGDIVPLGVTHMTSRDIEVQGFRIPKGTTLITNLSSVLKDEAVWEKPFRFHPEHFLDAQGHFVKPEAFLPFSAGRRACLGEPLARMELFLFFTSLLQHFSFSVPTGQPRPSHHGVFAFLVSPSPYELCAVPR
In short: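 P450-Glo luminescent screen: recombinant CYP2D6 enzyme–proluciferin substrate mix preincubated with compound 10 min at room temperature, then NADPH regeneration added for 1 h at room temperature. Detection reagent added for 20 min; luciferin light read as relative luminescence units.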

[9] = Confirmatory qHTS to identify inhibitors of SARS-CoV-2 cell entry (AID 1645844; calls by dose curve; note: potency is the fitted concentration of half-maximal effect; nearly all actives have a fitted effect of over 45% in size)
In short: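 HEK293-ACE2 cells (Expi293F stably expressing human ACE2) were pretreated with compounds for 1 hr at 37C, then infected with MLV-based particles carrying Wuhan-Hu-1 spike (C-terminal 19-aa truncation). Luciferase luminescence read after 48 hr; normalized to spike PP (100%) and bald PP (0%).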

[10] = Cytotoxicity counterscreen for inhibitors of SARS-CoV-2 cell entry (AID 1645845; calls by dose curve; note: % is set by controls: 0 for no effect and ±100 for the full control effect; nearly all actives have a fitted effect of over 50% in size); details: outcome: dose series up to 57.1 µM unless noted
In short: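 Expi293F/hACE2 cells seeded overnight; cpd pin-transferred in DMSO, 1 h preincubation, + media, 48 h 37 C 5% CO2; ATPLite 1step luminescence; normalized to cells and no cells.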

[11] = Primary qHTS to identify inhibitors of SARS-CoV-2 cell entry (AID 1645846; calls by dose curve; note: potency is the fitted concentration of half-maximal effect; nearly all actives have a fitted effect of over 45% in size); details: SARS-CoV-2 pseudovirus cell entry assay, luminescence; activity change, negative = inhibition: at 57.1 µM (top of the series) unless noted
In short: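 Inhibition of spike-mediated entry was scored in human ACE2-transfected Expi293F cells. Particles were MLV-pseudotyped with Wuhan-Hu-1 S carrying a 19-aa C-terminal deletion; signal was luciferase after two days, scaled between spike PP and fusion-protein-free PP.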

[12] = VSVG counterscreen qHTS to identify inhibitors of SARS-CoV-2 cell entry (AID 1645847; calls by dose curve; note: potency is the fitted concentration of half-maximal effect; nearly all actives have a fitted effect of over 65% in size)
In short: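 Luminescence from a luciferase reporter, normalised to bald particle and VSV-G pseudotyped particle wells, is the read-out. Cells are HEK293 expressing human ACE2, exposed to compound 1 h before a 48 h particle infection at 37 °C.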

[13] = measured here: cell count channel max response
[14] = measured here: lipid channel max response

In the case of `O=c1cccc2n1CC1CC2CN(CCO)C1` (centres undefined), the Potency [1] is reported as “inactive”, the activity change, negative = inhibition [2] is reported as 3.63% (inactive) and the max response [2, 13] is reported as 9.42%. For the same compound, the max response [2, 14] was 15.7% and the outcome [3] was “inactive”.

In the case of `COc1ccc2c(c1)[C@@]13CCCCC1[C@@H](C2)N(C)CC3` (some centres undefined), the Potency [4] is reported as “inactive”, the activity change, negative = inhibition [2] is reported as 7.37% (inactive) and the max response [2, 13] is reported as 4.27%. The max response [2, 14] was 15.7% and the Potency [5] was “inactive”.

For `CC1(C)C(O)CC(O)[C@]2(C)C1CC(O)[C@]1(C)C2CC[C@@]2(C)C(c3ccoc3)OC(=O)C3O[C@]312` (some centres undefined), the Potency [1] was 12.6 µM (active), the Potency [6] was “inactive” and the Potency [7] was “inactive”. For the same compound, the Potency [4] was “inactive”, the activity change, negative = inhibition [2] was 0.703% (inactive) and the max response [2, 13] was 12.6%. For the same compound, the max response [2, 14] was 16.1%.

With `O=c1cccc2n1CC1CNCC2C1` (centres undefined) the Potency [6] was “inactive”, the Potency [7] was “inactive” and the Potency [4] was “inactive”. For the same compound, the activity change, negative = inhibition [2] was 8.73% (inactive), the max response [2, 13] was 7.65% and the max response [2, 14] was 18%. The outcome [3] was “inactive”.

With `CC(=O)C1CCC2C3CCC4CC(O)CCC4(C)C3CC(O)C12C` (centres undefined) the Potency [1] was “inactive”, the activity change, negative = inhibition [2] was -2.59% (inactive) and the max response [2, 13] was 3.25%. It also gave a max response [2, 14] of 2.61%.

With `CC(=O)OC1C[C@@]2(C)C(c3ccoc3)C[C@H]3O[C@@]32[C@@]2(C)C(=O)C(O)=C3C(C)(C)C(=O)C=C[C@]3(C)C12` (some centres undefined) the Potency [1] was 0.398 µM (active), the Potency [6] was “inactive” and the Potency [7] was “inactive”. For the same compound, the Potency [4] was “inactive”, the Potency [2] was 15.8 µM (active) and the max response [2, 13] was -2.69%. It also gave a max response [2, 14] of -67.6%.

For `C=C1C([C@@]2(C)C(OC(C)=O)CC(=O)O[C@@](C)(COC(C)=O)C2CC(=O)OC)C(OC=O)C(OC(=O)C(OC(C)=O)C(C)CC)[C@]2(C)C(c3ccoc3)CC(=O)C12O` (some centres undefined), the Potency [1] was 12.6 µM (active), the Potency [6] was “inactive” and the Potency [7] was “inactive”. For the same compound, the Potency [4] was “inactive”, the activity change, negative = inhibition [2] was -5.86% (inactive) and the max response [2, 13] was 19%. For the same compound, the max response [2, 14] was 13.8%.

In the case of `CC(=O)N1CC2CC(C1)c1cccc(=O)n1C2` (centres undefined), the Potency [1] is reported as “inactive”, the activity change, negative = inhibition [2] is reported as -4.96% (inactive) and the max response [2, 13] is reported as -29.2%. The max response [2, 14] was -33.4% and the outcome [3] was “inactive”.

In the case of `C=CCC1(CC(C)C)C(=O)NC(=O)NC1=O`, the Potency [8] is reported as “inactive”.

For `COc1cc2c(cc1O)CCNC2C` (centres undefined), the Potency [1] was “inactive”, the Potency [7] was “inactive” and the Potency [4] was “inactive”. The activity change, negative = inhibition [2] was 6.98% (inactive), the max response [2, 13] was 8.33% and the max response [2, 14] was 17.5%.

With `O=C(/C=C\n1cnc(-c2cc(C(F)(F)F)cc(C(F)(F)F)c2)n1)NNc1cnccn1` the Potency [9] was 3.04 µM (active), the Potency [10] was “inactive” and the Potency [11] was 2.82 µM (active). For the same compound, the Potency [12] was 1.71 µM (active).

With `COC1C(O)C(OC2CC[C@]3(C=O)C4C(OC(C)=O)C[C@@]5(C)C(C6=CC(=O)OC6)CC[C@]5(O)C4CC[C@]3(O)C2)OC(C)C1OC(C)=O` (some centres undefined) the Potency [1] was “inactive”, the Potency [7] was “inactive” and the Potency [4] was “inactive”. For the same compound, the activity change, negative = inhibition [2] was 4.28% (inactive), the max response [2, 13] was 10% and the max response [2, 14] was 17.4%.
